Compound activity: PubChem BioAssay, National Center for Advancing Translational Sciences (NCATS)
A selection: hits, their analogues and other compounds. The true share with any hit is near 2.5%.
D2 PAM-1: potentiates the human D2 dopamine receptor allosterically | P14416 | DiscoveRx D2 beta-arrestin cells, luminescence, 90 min; 100% = 57 uM dopamine signal | potentiation, % (test concentration not listed) | 360,000 tested, 0.23% active | AID 624464; in the data active means potentiation above about 50%; inconclusive means mostly about 30% to 49%
Target sequence (P14416 whole entry, looked up): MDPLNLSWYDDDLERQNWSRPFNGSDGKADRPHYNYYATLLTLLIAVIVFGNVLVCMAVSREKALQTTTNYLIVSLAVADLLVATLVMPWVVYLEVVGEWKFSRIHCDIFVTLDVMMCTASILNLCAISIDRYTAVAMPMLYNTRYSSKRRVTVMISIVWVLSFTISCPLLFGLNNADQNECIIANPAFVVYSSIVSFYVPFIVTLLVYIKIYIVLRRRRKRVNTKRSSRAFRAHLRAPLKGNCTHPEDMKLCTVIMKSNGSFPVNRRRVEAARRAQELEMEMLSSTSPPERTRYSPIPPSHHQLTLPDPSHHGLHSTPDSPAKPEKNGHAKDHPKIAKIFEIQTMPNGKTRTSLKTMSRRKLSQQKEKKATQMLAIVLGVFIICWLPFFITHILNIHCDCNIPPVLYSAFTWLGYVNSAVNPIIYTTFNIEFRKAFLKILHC
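D2 cells co-treated with compound plus 50 nM dopamine (EC20) for 90 min at 37 deg C to detect potentiation. Beta-arrestin recruitment was read as enzyme-fragment luminescence after 1 h at ambient temperature. Full response was set by 57 uM dopamine.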
D2 ag-1: D2 dopamine receptor (human) agonism; P14416; 340,000 tested, 0.53% active; HEK293 T-REx D2 cells, calcium flux agonist mode; activation, % at 2 µM;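 active means activation over 3 SD above normal in the single-dose calcium agonist read, cut at about 30% in these data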; further: 0% is about no effect
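Calcium-flux readout, 1 cycle/sec over 180 s following compound pin transfer, in inducible HEK293 Trex D2 cells (force-coupled); dopamine controls included. Positive calcium responses during this window marked compounds as potential agonists.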
D2 PAM-2: positive allosteric modulators of human D2 dopamine receptor; P14416; HEK293 T-REx D2, calcium flux, EC20 dopamine potentiation; potentiation, % at 10 µM; 340,000 tested, 0.34% active; AID 485347;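 active means potentiation over 3 SD above the plate norm, cut at about 30% in these data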; further: 0% is about no effect
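Tetracycline-induced Hek293 Trex D2 cells, force-coupled to calcium, loaded with no-wash calcium dye. Compound added with 180 s kinetic read for agonism, then EC20 dopamine and a further 180 s read for potentiation.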
Apoferritin bind: candidate novel general anesthetic via apoferritin binding; Potency, µM (series often up to 77.5 µM), for the others: at the highest dose activity change, negative = displacement, usual class: inhibitors; 350,000 tested, 0.074% active; apoferritin/1-aminoanthracene competitive binding, fluorescence; active means well fitted inhibition curve with a large enough effect; inconclusive means small, poorly fitted or top-dose-only effect; inactive means no such curve, though single readings can be large or run the other way; further: potency means the concentration at half of the fitted maximal effect; on the % scale 0 is the no-effect control and ±100 the full control effect; nearly all actives have a fitted effect of over 20% in size
Target sequence (P02791 2-175 limits assumed): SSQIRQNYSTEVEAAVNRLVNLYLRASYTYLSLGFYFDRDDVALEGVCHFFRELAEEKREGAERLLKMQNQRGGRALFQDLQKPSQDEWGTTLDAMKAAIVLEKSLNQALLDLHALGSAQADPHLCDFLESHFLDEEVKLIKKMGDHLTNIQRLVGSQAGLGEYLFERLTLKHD
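Apoferritin-based anesthetic binding model; compound displacement of fluorescent 1-AMA measured as endpoint fluorescence after 10 minutes at room temperature, scaled to free-ligand and complex controls.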
D2 ag-2: activates the human D2 dopamine receptor; P14416; DiscoveRx PathHunter D2 beta-arrestin, luminescence, 90 min; 100% = 57 uM dopamine signal; activation, % (test concentration not listed); 360,000 tested, 0.084% active; in the data active means activation above about 40%; inconclusive means between about 15% and that limit
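DiscoveRx PathHunter D2 beta-arrestin cells (2,100/well) attached overnight, then compound-stimulated 90 min at 37 C in HBSS/10 mM HEPES/0.1% Tween-20 buffer; beta-galactosidase complementation read by luminescence after 1 h at ambient temperature. Dopamine 57 uM final (EC100) as control.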
D2 antag: antagonists of human D2 dopamine receptor; 340,000 tested, 2% active; P14416; HEK293 TREx D2 cells, calcium flux, dopamine EC80; inhibition, % at 10 µM; in the data active means inhibition above about 30%; inactive means below that, where a call was filed; further: 0% is about no effect
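HEK293 T-REx D2 cells, tet-induced, calcium dye no-wash. Cpd pintool add, 180 s kinetic, then EC80 DA, 180 s kinetic. Ca flux read.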
* hit, by the source's call.

Results for Cc1ccc(C(=O)N2CCCC(CCC(=O)N3CCN(c4ccccn4)CC3)C2)cn1 (stereo unspecified) ?
D2 PAM-1: 75*; D2 ag-1: 0; D2 PAM-2: 6; Apoferritin bind: -12%; D2 ag-2: -5; D2 antag: -3

Results for O=C(c1ccco1)N1CCN=C1SCc1ccccc1Cl ?
D2 PAM-1: -7; D2 ag-1: 1; D2 PAM-2: -3; Apoferritin bind: inconclusive; D2 ag-2: -1; D2 antag: -30

Results for CN(C)CCOC(=O)C12CC3CC(CC(C3)C1)C2 ?
D2 PAM-1: -6; D2 ag-1: 1; D2 PAM-2: -2; Apoferritin bind: -14%; D2 ag-2: -5; D2 antag: -24

How did COc1ccccc1N(CC(=O)Nc1ccccc1C(F)(F)F)S(=O)(=O)c1cccs1 do in these assays?
D2 PAM-1: -8; D2 ag-2: -2

How did CN(Cc1ccccc1)C(=O)c1ccc(NC(=O)c2ccccc2)cc1 do in these assays?
D2 PAM-1: -11; D2 ag-1: 0; D2 PAM-2: 37*; Apoferritin bind: inconclusive; D2 ag-2: -2; D2 antag: -17

Results for Cc1cccc2sc(NC(=O)C3CCCN(S(=O)(=O)c4cccc5nonc45)C3)nc12 (stereo unspecified) ?
D2 PAM-1: -11; D2 ag-1: -2; D2 PAM-2: 39*; Apoferritin bind: -9%; D2 ag-2: 3; D2 antag: -9

Results for CCOCCCNC(=O)C1CC(=O)N(C2CCCC2)C1 (stereo unspecified) ?
D2 PAM-1: -7; D2 ag-1: 2; Apoferritin bind: 2%; D2 ag-2: -3; D2 antag: 0

How did CCCCCCCC[n+]1cccc(C(=O)N(CC)CC)c1 do in these assays?
D2 PAM-1: -11; D2 ag-1: 0; D2 PAM-2: -2; Apoferritin bind: 1%; D2 ag-2: -3; D2 antag: -6

How did COc1ccc(C(=O)C(C)OC(=O)c2sc(C)nc2C)cc1 (stereo unspecified) do in these assays?
D2 PAM-1: -2; D2 ag-1: 0; D2 PAM-2: 23; D2 ag-2: 2; D2 antag: 31*

Results for COc1cc2c(cc1Cl)/C(=C\CCN(C)C)c1ccccc1S2 ?
D2 PAM-1: -49; D2 ag-1: 2; D2 PAM-2: -22; Apoferritin bind: 0%; D2 ag-2: -3; D2 antag: 37*

What do the screens show for `O=C1NC[C@@H](Cc2cccc3ccccc23)N(CC2(c3ccccc3)CC2)C1=O`?
D2 PAM-1: 2; D2 ag-1: 0; D2 PAM-2: 32*; Apoferritin bind: -19%; D2 ag-2: -1; D2 antag: 12

What do the screens show for `CCOC(=O)C1(Cc2ccccc2C)CCCN(C(=O)c2cc(C3CC3)[nH]n2)C1` (stereo unspecified)?
D2 PAM-1: 2; D2 ag-1: 1; D2 PAM-2: -7; Apoferritin bind: -9%; D2 ag-2: 1; D2 antag: 32*

How did Brc1ccc(Oc2nnnn2-c2ccccc2)cc1 do in these assays?
D2 PAM-1: -7; D2 ag-1: -3; D2 PAM-2: -8; Apoferritin bind: -6%; D2 ag-2: -30; D2 antag: 45*

How did Cc1cc(C(=O)OCC(=O)Nc2cc(S(=O)(=O)N(C)C)ccc2Cl)c2ccccc2n1 do in these assays?
D2 PAM-1: -6; D2 ag-1: 0; D2 PAM-2: -14; Apoferritin bind: -10%; D2 ag-2: -1; D2 antag: 10

Results for CCC(=O)N1CCc2cc(S(=O)(=O)CCC(=O)NCCc3ccc(S(N)(=O)=O)cc3)ccc21 ?
D2 PAM-1: -6; D2 ag-1: 0; D2 PAM-2: -6; Apoferritin bind: 3%; D2 ag-2: -1; D2 antag: 32*

Results for CCCn1cc(S(=O)(=O)c2ccccc2)c(=O)c2cc(OC)c(OC)cc21 ?
D2 PAM-1: -7; D2 ag-1: 0; D2 PAM-2: 39*; Apoferritin bind: 1%; D2 ag-2: -3; D2 antag: 1

What do the screens show for `Nc1[nH]ncc1N=Nc1ccc(Cl)cc1`?
D2 PAM-1: -7; D2 ag-1: 0; D2 PAM-2: 1; Apoferritin bind: 32µM*; D2 ag-2: -5; D2 antag: -20

How did COc1ccc(Cc2nc(-c3ccc(-n4cccc4)cc3)no2)cc1 do in these assays?
D2 PAM-1: -2; D2 ag-1: 1; D2 PAM-2: 5; Apoferritin bind: 6%; D2 ag-2: -1; D2 antag: -13

What do the screens show for `CC1(c2ccccc2Cl)NC(=O)N(CC(=O)Nc2ccc(N3CCOCC3)cc2)C1=O` (stereo unspecified)?
D2 PAM-1: 0; D2 ag-2: 0

Results for CC(C)CCn1c(NCCN(C)C)nc2c1c(=O)[nH]c(=O)n2C ?
D2 PAM-1: -31; D2 ag-1: 1; D2 PAM-2: -10; Apoferritin bind: -6%; D2 ag-2: -2; D2 antag: 20

How did O=C(CNC(=S)N(Cc1ccccc1F)C1CCCCC1)NCCN1CCOCC1 do in these assays?
D2 PAM-1: 0; D2 PAM-2: 5; Apoferritin bind: -10%; D2 ag-2: -5

What do the screens show for `COc1ccccc1N1CCN(C(=O)C2CCCO2)CC1` (stereo unspecified)?
D2 PAM-1: -11; D2 ag-1: 1; D2 PAM-2: -10; Apoferritin bind: 6%; D2 ag-2: -2; D2 antag: -1

What do the screens show for `O=C(O)c1cc(=O)n(Cc2ccccc2)c(=O)[nH]1`?
D2 PAM-1: -8; D2 ag-1: 1; D2 PAM-2: 12; Apoferritin bind: 3%; D2 ag-2: 0; D2 antag: 9

How did CCN1C(=O)c2cccc3c(S(=O)(=O)NC(Cc4ccccc4)C(=O)O)ccc1c23 (stereo unspecified) do in these assays?
D2 PAM-1: -6; D2 ag-1: 1; D2 PAM-2: 0; Apoferritin bind: 325%; D2 ag-2: -2; D2 antag: 5

Results for C[N+](C)(C)CC/C=C1/c2ccccc2CSc2ccccc21 ?
D2 PAM-1: -11; D2 ag-1: -1; D2 PAM-2: 0; Apoferritin bind: -6%; D2 ag-2: -3; D2 antag: -5

How did COc1ccc(OCCCC(=O)Nc2nncs2)cc1 do in these assays?
D2 PAM-1: -10; D2 ag-1: 1; D2 PAM-2: 39*; Apoferritin bind: -1%; D2 ag-2: 1; D2 antag: 4
